{"source": "paper PMC7862700", "about": "“An all-to-all approach to the identification of sequence-specific readers for epigenetic DNA modifications on cytosine”", "test_in_all_cases": "DAPPL (digital affinity profiling via proximity ligation, sequencing); 10 mM Tris-HCl pH 7.5, 50 mM NaCl, 1 mM DTT, 4% glycerol, room temperature, 30 min; GST-TFs on glutathione beads, 16-mer random dsDNA library, 0.1% formaldehyde crosslink after washing; high values mean tight binding", "key": {"FEV": {"target": "T1, FEV (Homo sapiens, UniProt Q99581 1-238)", "T1 sequence": "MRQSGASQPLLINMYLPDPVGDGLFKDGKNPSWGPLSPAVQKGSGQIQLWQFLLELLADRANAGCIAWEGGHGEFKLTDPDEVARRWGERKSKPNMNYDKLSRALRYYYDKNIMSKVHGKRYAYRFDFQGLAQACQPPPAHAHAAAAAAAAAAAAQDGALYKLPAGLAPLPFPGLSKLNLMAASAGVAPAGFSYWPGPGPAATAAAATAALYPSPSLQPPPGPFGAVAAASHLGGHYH", "details": "protein: recombinant; tags: N-terminal GST; dsDNA, one strand shown", "summary_of_the_method": "(§1)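 Binding signal is each hexamer's read frequency for a factor divided by its frequency in the tag-only sample. The factors were GST-fused human transcription factors from yeast, captured on glutathione beads, DNA-barcoded and pooled with that sample. Pools were incubated with 200 nmole of a random double-stranded 16-mer DNA library in Tris/NaCl/DTT/glycerol buffer at room temperature for 30 min, then washed, crosslinked with 0.1% formaldehyde, proximity-ligated with BsaI/T4 ligase (1 h, 37 °C), PCR-amplified and sequenced on an Illumina NextSeq500.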"}, "ETV5": {"target": "ETV5 (Homo sapiens, UniProt P41161 1-510)", "sequence (P41161 whole entry)": "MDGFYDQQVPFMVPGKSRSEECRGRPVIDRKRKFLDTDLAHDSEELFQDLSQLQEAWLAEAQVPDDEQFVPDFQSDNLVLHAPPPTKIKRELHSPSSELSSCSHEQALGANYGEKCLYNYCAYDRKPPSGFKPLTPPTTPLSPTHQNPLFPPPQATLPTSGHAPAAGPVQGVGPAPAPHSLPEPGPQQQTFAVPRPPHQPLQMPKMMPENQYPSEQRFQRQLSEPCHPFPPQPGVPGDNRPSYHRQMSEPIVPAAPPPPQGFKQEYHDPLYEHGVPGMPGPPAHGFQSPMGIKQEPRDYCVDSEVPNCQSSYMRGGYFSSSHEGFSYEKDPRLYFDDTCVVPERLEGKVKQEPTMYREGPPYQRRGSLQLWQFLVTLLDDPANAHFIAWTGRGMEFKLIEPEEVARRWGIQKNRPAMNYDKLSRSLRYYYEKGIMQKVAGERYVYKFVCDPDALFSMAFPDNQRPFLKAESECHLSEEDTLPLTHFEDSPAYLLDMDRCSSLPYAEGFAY", "details": "protein: recombinant; tags: N-terminal GST; dsDNA, one strand shown", "summary_of_the_method": "as §1"}, "HSF1": {"target": "HSF1 (Homo sapiens, UniProt Q00613 1-529)", "sequence (Q00613 whole entry)": "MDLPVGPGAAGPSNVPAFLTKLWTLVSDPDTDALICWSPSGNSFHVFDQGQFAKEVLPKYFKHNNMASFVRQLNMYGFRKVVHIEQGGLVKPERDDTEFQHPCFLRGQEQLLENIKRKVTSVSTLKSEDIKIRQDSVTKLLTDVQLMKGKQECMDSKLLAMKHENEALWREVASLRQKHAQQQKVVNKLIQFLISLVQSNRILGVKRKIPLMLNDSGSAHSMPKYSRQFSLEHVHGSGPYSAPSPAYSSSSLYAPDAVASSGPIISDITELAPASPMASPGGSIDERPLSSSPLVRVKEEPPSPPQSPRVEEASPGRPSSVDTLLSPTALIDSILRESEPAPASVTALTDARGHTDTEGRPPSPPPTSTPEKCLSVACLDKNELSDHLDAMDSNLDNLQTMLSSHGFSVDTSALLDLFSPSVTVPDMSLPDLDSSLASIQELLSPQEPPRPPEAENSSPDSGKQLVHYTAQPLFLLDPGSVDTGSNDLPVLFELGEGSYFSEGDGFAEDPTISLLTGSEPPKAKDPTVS", "details": "protein: recombinant; tags: N-terminal GST; chain copies: 3; dsDNA, one strand shown", "summary_of_the_method": "as §1"}, "SPIC": {"target": "T2, SPIC (Homo sapiens, UniProt Q8N5J4 1-248)", "T2 sequence": "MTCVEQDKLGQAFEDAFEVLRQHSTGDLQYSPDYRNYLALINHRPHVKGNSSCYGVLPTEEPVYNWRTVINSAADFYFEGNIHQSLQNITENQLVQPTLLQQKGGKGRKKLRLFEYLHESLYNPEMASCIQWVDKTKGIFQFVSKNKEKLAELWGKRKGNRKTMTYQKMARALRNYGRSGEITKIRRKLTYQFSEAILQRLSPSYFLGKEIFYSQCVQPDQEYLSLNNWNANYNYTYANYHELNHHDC", "details": "protein: recombinant; tags: N-terminal GST; dsDNA, one strand shown", "summary_of_the_method": "as §1"}, "ELF4": {"target": "ELF4 (Homo sapiens, UniProt Q99607 1-663)", "sequence (Q99607 whole entry)": "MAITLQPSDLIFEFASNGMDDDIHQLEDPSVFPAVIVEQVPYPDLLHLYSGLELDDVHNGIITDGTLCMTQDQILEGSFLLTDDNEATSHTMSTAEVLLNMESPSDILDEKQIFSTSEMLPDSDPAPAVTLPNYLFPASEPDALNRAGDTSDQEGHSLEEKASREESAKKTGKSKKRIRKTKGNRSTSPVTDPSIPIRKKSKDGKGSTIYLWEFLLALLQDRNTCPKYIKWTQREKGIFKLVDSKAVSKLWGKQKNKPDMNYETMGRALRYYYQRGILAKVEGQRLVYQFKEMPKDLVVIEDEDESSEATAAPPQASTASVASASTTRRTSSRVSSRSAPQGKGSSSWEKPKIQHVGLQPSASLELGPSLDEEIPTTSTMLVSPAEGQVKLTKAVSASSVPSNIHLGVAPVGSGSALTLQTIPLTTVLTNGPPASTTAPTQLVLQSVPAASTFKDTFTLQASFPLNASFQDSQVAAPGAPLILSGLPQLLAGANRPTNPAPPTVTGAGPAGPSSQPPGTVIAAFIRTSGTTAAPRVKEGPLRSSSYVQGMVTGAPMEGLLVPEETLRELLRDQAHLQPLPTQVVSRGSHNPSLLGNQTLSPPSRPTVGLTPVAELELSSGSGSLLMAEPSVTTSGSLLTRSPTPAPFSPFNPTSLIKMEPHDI", "details": "protein: recombinant; tags: N-terminal GST; dsDNA, one strand shown", "summary_of_the_method": "as §1"}, "ELK4": {"target": "T3, ELK4 (Homo sapiens, UniProt P28324-2 1-405)", "T3 sequence": "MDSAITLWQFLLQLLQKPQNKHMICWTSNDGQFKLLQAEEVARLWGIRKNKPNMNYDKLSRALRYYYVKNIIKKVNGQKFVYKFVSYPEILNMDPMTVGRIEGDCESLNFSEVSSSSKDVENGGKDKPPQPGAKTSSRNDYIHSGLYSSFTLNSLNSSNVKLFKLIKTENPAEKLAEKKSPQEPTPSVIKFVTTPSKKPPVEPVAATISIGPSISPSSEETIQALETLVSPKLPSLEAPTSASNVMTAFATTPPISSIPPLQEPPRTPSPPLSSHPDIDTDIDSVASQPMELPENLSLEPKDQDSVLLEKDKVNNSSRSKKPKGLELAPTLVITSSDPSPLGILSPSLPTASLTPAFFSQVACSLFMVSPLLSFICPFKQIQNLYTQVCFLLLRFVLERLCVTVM", "details": "protein: recombinant; tags: N-terminal GST; dsDNA, one strand shown", "summary_of_the_method": "as §1"}, "ETV2": {"target": "T4, ETV2 (Homo sapiens, UniProt O00321 1-342)", "T4 sequence": "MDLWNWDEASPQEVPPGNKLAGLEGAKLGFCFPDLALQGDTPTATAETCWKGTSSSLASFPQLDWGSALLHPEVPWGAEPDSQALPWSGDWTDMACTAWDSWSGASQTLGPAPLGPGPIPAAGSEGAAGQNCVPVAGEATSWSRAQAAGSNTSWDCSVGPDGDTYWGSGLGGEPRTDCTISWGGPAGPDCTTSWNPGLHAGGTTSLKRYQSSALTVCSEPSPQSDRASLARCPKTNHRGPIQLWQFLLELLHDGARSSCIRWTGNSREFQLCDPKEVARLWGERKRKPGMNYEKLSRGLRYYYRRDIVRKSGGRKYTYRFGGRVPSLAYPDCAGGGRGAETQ", "details": "protein: recombinant; tags: N-terminal GST; dsDNA, one strand shown", "summary_of_the_method": "as §1"}, "ELF3": {"target": "T5, ELF3 (Homo sapiens, UniProt P78545 1-371)", "T5 sequence": "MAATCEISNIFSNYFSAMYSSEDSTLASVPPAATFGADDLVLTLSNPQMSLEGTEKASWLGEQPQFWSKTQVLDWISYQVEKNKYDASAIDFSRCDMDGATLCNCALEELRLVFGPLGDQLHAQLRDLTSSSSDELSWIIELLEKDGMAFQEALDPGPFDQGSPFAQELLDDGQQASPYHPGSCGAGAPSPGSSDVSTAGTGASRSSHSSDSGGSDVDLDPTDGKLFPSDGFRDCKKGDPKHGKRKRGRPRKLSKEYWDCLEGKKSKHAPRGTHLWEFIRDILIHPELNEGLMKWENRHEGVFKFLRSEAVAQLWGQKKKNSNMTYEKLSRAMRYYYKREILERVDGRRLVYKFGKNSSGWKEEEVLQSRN", "details": "protein: recombinant; tags: N-terminal GST; dsDNA, one strand shown", "summary_of_the_method": "as §1"}, "CRX": {"target": "CRX (Homo sapiens, UniProt O43186 1-299)", "sequence (O43186 whole entry)": "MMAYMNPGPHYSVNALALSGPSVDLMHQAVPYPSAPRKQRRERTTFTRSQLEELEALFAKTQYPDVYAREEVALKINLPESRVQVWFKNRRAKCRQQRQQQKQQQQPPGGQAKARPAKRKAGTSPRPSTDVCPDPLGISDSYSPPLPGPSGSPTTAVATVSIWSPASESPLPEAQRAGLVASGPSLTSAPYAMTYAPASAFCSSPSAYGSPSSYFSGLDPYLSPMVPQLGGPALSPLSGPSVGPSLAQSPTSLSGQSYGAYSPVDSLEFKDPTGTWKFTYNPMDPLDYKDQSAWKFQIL", "details": "protein: recombinant; tags: N-terminal GST; dsDNA, one strand shown", "summary_of_the_method": "as §1"}}, "data": [{"sequence": "CTTTAC", "values": [{"measurement": "binding signal", "setting": "FEV", "result": "1.31 fold enrichment (6-mer frequency, TF over GST control)"}, {"measurement": "binding signal", "setting": "ETV5", "result": "1.3 fold enrichment (6-mer frequency, TF over GST control)"}, {"measurement": "binding signal", "setting": "HSF1", "result": "1.37 fold enrichment (6-mer frequency, TF over GST control)"}, {"measurement": "binding signal", "setting": "SPIC", "result": "1.4 fold enrichment (6-mer frequency, TF over GST control)"}, {"measurement": "binding signal", "setting": "ELF4", "result": "1.45 fold enrichment (6-mer frequency, TF over GST control)"}, {"measurement": "binding signal", "setting": "ELK4", "result": "1.44 fold enrichment (6-mer frequency, TF over GST control)"}, {"measurement": "binding signal", "setting": "ETV2", "result": "1.41 fold enrichment (6-mer frequency, TF over GST control)"}, {"measurement": "binding signal", "setting": "ELF3", "result": "1.44 fold enrichment (6-mer frequency, TF over GST control)"}, {"measurement": "binding signal", "setting": "CRX", "result": "1.51 fold enrichment (6-mer frequency, TF over GST control)"}]}]}
